These results are taken from ChEMBL document CHEMBL3988442, “University of Dundee, Small-Polar-MMV Screening Library” (2021).

In all, about 69,000 compounds went through this assay and about 420 (0.61%) showed an effect of 50% or more. Many of the other results were omitted from the sample, so strong results are more common in it than they were.

This assay concerns the target T1, Histidine--tRNA ligase (Leishmania infantum) (UniProt A4I591).
T1 sequence (whole entry): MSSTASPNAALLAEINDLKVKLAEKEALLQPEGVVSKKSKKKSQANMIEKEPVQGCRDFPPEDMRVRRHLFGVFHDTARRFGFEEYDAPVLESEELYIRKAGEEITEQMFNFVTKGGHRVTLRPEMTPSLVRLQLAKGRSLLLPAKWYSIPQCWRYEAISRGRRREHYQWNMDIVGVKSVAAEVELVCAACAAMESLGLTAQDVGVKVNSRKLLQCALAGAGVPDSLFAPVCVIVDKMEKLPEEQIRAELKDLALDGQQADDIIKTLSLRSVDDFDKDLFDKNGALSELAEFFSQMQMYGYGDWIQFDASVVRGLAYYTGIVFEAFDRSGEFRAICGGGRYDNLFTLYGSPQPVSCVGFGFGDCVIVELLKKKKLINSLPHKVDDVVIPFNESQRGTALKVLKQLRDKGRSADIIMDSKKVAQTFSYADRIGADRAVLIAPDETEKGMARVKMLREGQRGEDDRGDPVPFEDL
In words: Leishmania infantum Histidine tRNA synthetase (LdHisRS). The format is functional. On the set-up: scale not given: in the data most compounds retested in dose-response had high values. The settings on record: 30 µM.
In the case of `COC[C@]12COC[C@H]1CN(S(=O)(=O)c1cccnc1)C2`, the Percent Effect came to 14%. Take `Cn1nc2c(cc1=O)CN(CC(=O)Nc1ccc(Cl)cn1)CC2`: the Percent Effect amounted to 103%. For `CCn1nnc2c1C(COCCN(C)C)CN(Cc1ccco1)C2` (stereo unspecified) the value was 1.89%; for `Cn1ccc(NC(=O)CN2C[C@H]3CC[C@@H]2CN(Cc2ccccn2)C3)n1`, 0%.

As to `CS(=O)(=O)CCOCCNc1ccc(Br)cn1`, the Percent Effect was determined as 16.9%. In the case of `O=C(NCC1CC1)[C@H]1C[C@@H]2CN(S(=O)(=O)Cc3ccccc3)C[C@H]1O2`, the Percent Effect stood at -0.73%. Under `CC(CCc1cccn1C)NC(=O)Nc1cccn(C)c1=O` (stereo unspecified) stands 38.4%.

As for `O=C(Cc1ccco1)N1C[C@H]2CCC[C@@]2(COc2cccnc2)C1`, the Percent Effect amounted to 24%.

`Nc1nc(CC(=O)N2CCCC(CCc3cccc(F)c3)C2)cc(=O)[nH]1` (stereo unspecified): the Percent Effect was 78.3%. Under `Cc1ccccc1NC1CCN(C(=O)CCc2ccco2)CC1` stands 12.5%; under `Cc1noc(C(C)Nc2ccc3oc(=O)[nH]c3c2)n1` (stereo unspecified), 16.4%. For `NC(=O)NC(=O)CCN1CCN(CC2CC2)c2ccccc21` the value was 81.2%; for `Fc1ccc(OCc2noc(CN3CCc4cncnc4C3)n2)cc1`, 61.6%. Consider `O=C(CC1CC1)N[C@@H]1CN(Cc2ccc(F)cc2)C[C@@H]2CCCO[C@@H]21`, for which the Percent Effect turned out to be 11.4%.

With `COc1ccc(CN2CCO[C@H]3[C@H](Oc4ccccn4)CC[C@@H]32)cc1`, the Percent Effect worked out at 25.7%. Under `CCn1nc2c(cc1=O)CN(Cc1nnc(C3CC3)o1)CC2` stands 22.6%. Take `O=C1[C@H]2CN(C3CCOCC3)C[C@H]2CN1Cc1cccc(F)c1`: the Percent Effect is 19.7%. Regarding `CNC(=O)[C@@H]1CC[C@@H]2[C@@H](CCN2C(=O)N(C)C)O1`, the Percent Effect was determined as 0%. For `COCC1(CNC(=O)[C@@]23CNC[C@@H]2CN(C2CCCC2)C3)CC1` the value was 12.8%; for `COC(=O)c1ccc(OC)c(CN2CCN(CC(C)C)C(=O)C2C)c1` (stereo unspecified), 10.8%. Under `Cc1cccnc1[C@H](C)Nc1nc(-c2cccnc2)nc2c1CNC2` stands 54.3%.

Regarding `COc1cc(CN2C[C@@H]3CNC(=O)[C@H](C)[C@@H]3C2)cc(OC)c1`, the Percent Effect was 21.1%.

`Cc1cccc(CN2CCS(=O)(=O)[C@@H]3CCN(C(=O)C4CC4)CC[C@@H]32)n1`: the Percent Effect was found to be 5.26%. Under `NCCc1cccc(CN2CCN(c3cccc(Cl)c3)C(=O)C2)c1` stands 14.8%. With `CCCn1cc(NC(=O)c2ccc(N(C)CC)cc2)ccc1=O`, the Percent Effect amounted to 31.5%. For `COCCNC(=O)[C@H]1CN(Cc2nccs2)C[C@H]2OCC[C@@H]12` the value was 15.2%; for `O=C(Nc1c(N2CCCC2)cccc1N1CCCC1)c1cnsn1`, 15.4%. Under `Cn1ccc2c(-c3cc(N4CCCCC4)ncn3)ccnc21` stands 54.8%; under `Cc1nonc1CN(C)c1nc(-c2cccnc2)nc2c1CCNC2`, 67.5%. For `COc1cccc(-c2ccc(CNC(=O)c3ccc(=O)n(C)c3)cc2)c1` the value was 14.6%; for `O=C(Cc1cccc(F)c1)N1C[C@H]2CN(Cc3ccccn3)C[C@H]2C1`, 15.4%; for `CN1CCN(Cc2nnc(C3CCN(C(CO)CO)CC3)n2C)CC1`, 80.7%. With `O=C(c1ccsc1)N1C[C@@H]2CCN(C(=O)c3cccc(F)c3)[C@@H]2C1`, the Percent Effect amounted to 11.7%.

As for `Cc1ccoc1C(=O)N1C[C@H](OCC2CC2)[C@H]2OCCC[C@H]21`, the Percent Effect was determined as 2.65%. As to `COc1ncc(-c2cc(-c3ccn(C)c3)nc(N)c2C#N)cn1`, the Percent Effect was 35.4%. Under `Cc1ccccc1NC(=O)N1CCN(C(=O)C2CC2)[C@@H]2CS(=O)(=O)C[C@@H]21` stands 4.92%; under `CCCN(C(=O)COC)c1nc2c(s1)CCc1c-2cnn1C`, 80%; under `Cc1cnc(N2CC[C@@H]3O[C@@H](COCc4ccccn4)CC[C@@H]32)nc1`, 13%. Under `Cn1cccc1C(=O)N1CC[C@@H]2[C@@H]1CC(=O)N2CC1CCOCC1` stands 19.3%.

With `O=C(O)c1ccccc1C1CCN(C2CCN(c3ccccc3)CC2)C1` (stereo unspecified), the Percent Effect was found to be 22.7%. As for `Cc1cc(CN2CCc3nn(C)c(=O)cc3C2)on1`, the Percent Effect was found to be 103%. With `CC(=O)N1CCN(C(=O)Nc2ccc(Cl)cc2)[C@H]2CS(=O)(=O)C[C@H]21`, the Percent Effect was found to be 8.2%.

With `CNC(=O)[C@H]1C[C@@H]2CN(C(=O)c3ccco3)C[C@@H]2N1S(C)(=O)=O`, the Percent Effect came to 17%. Under `NC(=O)c1cnc2n1CCN(C(=O)c1cccc(Cn3cccn3)c1)C2` stands 12.6%; under `Cc1ccc(NC(=O)Nc2c(O)oc3ccccc3c2=O)cc1C`, 16.1%.

Consider `CCN(Cc1ccc2cccc(O)c2n1)CC1CCCO1` (stereo unspecified), for which the Percent Effect worked out at 74%. For `CS(=O)(=O)N1C[C@@H]2CC[C@H](C1)N(Cc1ccsc1)C2` the value was 31.2%; for `COc1cccc(-c2n[nH]c3c2CN(C(=O)c2ccncc2)CC3)c1`, 0%; for `CCNC(=O)CN1CCN(c2cc(C)nc(-c3ccncc3)n2)CC1`, 30.1%. As to `CC(C)CN1C(=O)CO[C@@H]2CN(C(=O)N(C)C)C[C@H]21`, the Percent Effect came out at 8.77%. Under `O=C(CC1CCCCC1)N1C[C@H]2CC[C@@H]1CN(Cc1cccnc1)C2` stands 9.68%; under `Cn1nc2c(cc1=O)CN(Cc1nc(C3CC3)no1)CC2`, 102%. For `O=C1NCCN1C1CCCN(Cc2coc(-c3cccs3)n2)C1` (stereo unspecified) the value was 13.4%; for `COc1cc(N2CC[C@@H]3O[C@@H](c4ccncn4)C[C@H]3C2)ncn1`, 14.5%; for `O=C(c1ccc(F)cc1)N1C[C@H]2CCC[C@@]2(COCc2ccncc2)C1`, 18.6%.

In the case of `O=C1NCC2(CCCN(C(=O)Cn3nc4ccccc4n3)CC2)O1` (stereo unspecified), the Percent Effect is 6.45%.
